Laboratory results as given in PubChem BioAssay (EPA / NIEHS).
“And” between values parts separate entries of the source, which are not always exact repeats. Equal entries are not always repeated. Inconclusive results are not listed. Some structures have more than one record in an assay (separate samples or runs), and their calls can disagree. The source made the active and inactive calls. Rule for the calls, unless noted: active = hit-call score of the fitted dose curve at least 0.9, where 1 is the maximum; inactive = score below 0.9.

Tests used:
[1] = target: Estrogen receptor (Homo sapiens) (UniProt P03372); test: CCTE_Deisenroth_AIME_384WELL_LUC_Active: CCTE's 384-well Estrogen Receptor Transactivation Assay with AIME metabolic competence (ERTA luciferase; metabolism positive), Deisenroth Lab (AID 2284030; active = hit-call score of the fitted dose curve at least 0.9, where 1 is the maximum)
Sequence of Estrogen receptor (Homo sapiens) (P03372 whole entry, looked up): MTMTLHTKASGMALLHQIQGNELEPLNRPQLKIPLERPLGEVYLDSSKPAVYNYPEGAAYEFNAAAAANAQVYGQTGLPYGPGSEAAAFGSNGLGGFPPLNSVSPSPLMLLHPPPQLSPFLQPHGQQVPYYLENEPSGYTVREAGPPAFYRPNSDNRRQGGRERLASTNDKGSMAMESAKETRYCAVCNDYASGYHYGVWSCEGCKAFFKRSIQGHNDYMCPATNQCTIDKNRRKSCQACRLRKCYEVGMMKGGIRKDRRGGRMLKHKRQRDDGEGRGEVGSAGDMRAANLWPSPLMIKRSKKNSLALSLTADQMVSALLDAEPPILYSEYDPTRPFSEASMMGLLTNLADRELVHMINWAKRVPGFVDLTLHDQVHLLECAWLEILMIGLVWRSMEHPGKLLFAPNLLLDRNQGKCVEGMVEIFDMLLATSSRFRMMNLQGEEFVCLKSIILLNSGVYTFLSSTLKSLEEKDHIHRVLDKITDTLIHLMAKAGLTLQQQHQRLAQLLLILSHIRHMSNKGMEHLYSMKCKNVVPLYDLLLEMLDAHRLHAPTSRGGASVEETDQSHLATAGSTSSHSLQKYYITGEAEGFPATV
Outline: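 VM7Luc4E2 breast cells were given, for 24 hours, medium pre-incubated for 2 hours with parent chemical (0.002-200 uM, 10 concentrations) and alginate-encapsulated phenobarbital/beta-naphthoflavone-induced rat hepatic S9. Luciferase gain of signal was fitted against 17beta-estradiol; n=4 or more.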

[2] = CCTE_Deisenroth_AIME_384WELL_CTox_Active: Cytotoxicity Assessment (CTOX) in CCTE's 384-well Estrogen Receptor Transactivation Assay with AIME metabolic competence (metabolism positive), Deisenroth Lab (AID 2284037; active = hit-call score of the fitted dose curve at least 0.9, where 1 is the maximum;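 note: chemicals first conditioned 2 h by alginate-bound induced rat liver S9 before cells; activity means signal loss indicating cell death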)
Outline: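 Chemicals pre-incubated 2 hours with alginate-immobilised phenobarbital/beta-naphthoflavone-induced male Sprague Dawley rat liver S9, then conditioned medium applied 24 hour to VM7Luc4E2 cells. Viability by fluorogenic protease substrate; 10-point series 0.002 - 200 uM.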

[3] = target: Estrogen receptor (Homo sapiens) (UniProt P03372); test: CCTE_Deisenroth_AIME_384WELL_LUC_Inactive: CCTE's 384-well Estrogen Receptor Transactivation Assay without AIME metabolic competence (ERTA luciferase; metabolism negative), Deisenroth Lab (AID 2284038; active = hit-call score of the fitted dose curve at least 0.9, where 1 is the maximum;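 note: hits raise estrogen receptor luciferase signal so potencies reflect agonists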)
Outline: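 VM7Luc4E2 ER transactivation, luciferase bioluminescence after 24 h, using medium pre-incubated 2 h with S9-free alginate microspheres. Concentrations 0.002–200 uM; gain of signal fitted relative to 17beta-estradiol.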

[4] = target: Estrogen receptor (Homo sapiens) (UniProt P03372); test: CCTE_Deisenroth_AIME_384WELL_LUC_Shift: CCTE's 384-well Estrogen Receptor Transactivation Assay with AIME metabolic competence data shift (ERTA luciferase; difference in metabolism positive and negative), Deisenroth Lab (AID 2284041);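 note: shift is response with S9 minus without S9 so positive means metabolism raised ER signal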
Outline: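 Chemicals (0.002–200 uM, 10 points) pre-incubated 2 h with alginate-encapsulated induced male Sprague Dawley rat liver S9 or S9-free, then medium applied 24 h to VM7Luc4E2 cells; luciferase. Endpoint is per-concentration difference, S9-positive minus negative.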

[5] = CCTE_Shafer_MEA_acute_per_network_burst_spike_number_mean: CCTE's Neural Acute Assay for Average Number of Spikes in a Network Burst, Shafer Lab (AID 2284019);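 for AC50: curve fitted for loss of signal so actives reduce spikes per network burst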
Outline: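 Rat cortical cultures, DIV 13/15; spike threshold 8x rms noise, 300-5000 Hz band-pass, 12.5 kHz sampling; wells need >/= 10 active electrodes. Compound 0.03-40 uM, 40 min, 37 C; % change vs own baseline, DMSO negative control.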

[6] = CCTE_Shafer_MEA_acute_per_network_burst_electrodes_number_mean: CCTE's Neural Acute Assay for Mean Number of Electrodes in a Network Burst, Shafer Lab (AID 2284021);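 note: curves fitted for decreases only so hits reduce electrodes per burst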
Outline: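 Percent change from baseline was computed as mean electrode count per network burst, comparing 40 min recordings before and during compound (0.03-40 uM) exposure. Cultures were rat cortical neurons at DIV 13 or 15, recorded on MEAs at 37 C with an adaptive 8x rms threshold.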

[7] = CCTE_Shafer_MEA_acute_network_burst_percentage: CCTE's Neural Acute Assay for Percentage of Network Bursts, Shafer Lab (AID 2284022);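 note: curves fitted for loss so actives lower network burst percentage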
Outline: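 Network burst percentage (spikes in network bursts divided by total spikes) recorded at 37 C over 40 min baseline and 40 min after compound, 0.03-40 uM, in rat cortical cultures at DIV 13 or 15. Analysed as percent change from baseline versus DMSO.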

[8] = CCTE_Shafer_MEA_acute_cross_correlation_area: CCTE's Neural Acute Assay for Area of Cross Correlation, Shafer Lab (AID 2284024);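 note: area under pooled inter-electrode spike cross-correlation near zero lag as percent change from own baseline; curves fitted for loss of cross-correlation area so actives lower synchrony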
Outline: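 Percent change in well-wide cross-correlation area (window around zero lag) between 40 min baseline and 40 min post-compound recordings, 37 C; rat cortical cultures on MEA at DIV 13 or 15, dosed 0.03-40 uM, wells needing >/= 10 active electrodes.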

[9] = CCTE_Shafer_MEA_acute_cross_correlation_HWHM: CCTE's Neural Acute Assay for Cross Correlation at Half Width at Half Maximum, Shafer Lab (AID 2284026);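 note: percent change per well from pre-dose baseline in spike cross-correlogram half width; hits are a decrease in cross-correlogram half width relative to DMSO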
Outline: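 Per-well percent change in cross-correlogram half width at half maximum, derived from 40-min recordings before and after compound (0.03-40 uM) at 37 C. Cultures were rat cortical neurons, DIV 13 or 15, with adaptive spike detection at 8x rms.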

[10] = CCTE_Shafer_MEA_acute_synchrony_index: CCTE's Neural Acute Assay for Synchrony, Shafer Lab (AID 2284027);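 note: network synchrony index of spontaneous spiking in primary rat cortical neurons on MEAs; fitted for loss of signal so actives lower synchrony relative to DMSO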
Outline: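 Plates equilibrated 20 min at 37 C, baseline recorded 40 min, compound (0.03-40 uM) added, then 40 min more recorded. Cells: primary rat cortical neurons, DIV 13 or 15. Per-well synchrony index change analysed in negative direction against DMSO.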

[11] = CCTE_Shafer_MEA_dev_firing_rate_mean: CCTE's Neural Network Formation Assay for Mean Firing Rate, Shafer Lab (AID 2284031);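 for AC50: curve fitted for loss of firing so AC50 reflects decreased mean firing rate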
Outline: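 Steps: seed rat cortical cells (1.5 x 10^5/well) with laminin on PEI-coated MEA; dose day 0; record DIV 5/7/9/12, full media and compound exchange after DIV 5 and 9 recordings; compute well-mean firing rate AUC.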

[12] = CCTE_Shafer_MEA_dev_per_burst_spike_percent: CCTE's Neural Network Formation Assay for Percent of Spikes in a Burst, Shafer Lab (AID 2284032);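 for AC50: fitted as a decrease in burst spike percentage below DMSO baseline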
Outline: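 Value is trapezoidal AUC over recordings on days 5, 7, 9 and 12 of the well-mean fraction of spikes falling in single-electrode bursts; rat cortical cultures exposed continuously from plating, treatment renewed DIV 5 and 9, fitted downward against DMSO.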

[13] = CCTE_Shafer_MEA_dev_active_electrodes_number: CCTE's Neural Network Formation Assay for Number of Active Electrodes, Shafer Lab (AID 2284040; active = hit-call score of the fitted dose curve at least 0.9, where 1 is the maximum;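 for AC50: potency for loss of active electrodes versus DMSO so lower counts are hits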)
Outline: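 Counts electrodes per well firing at least 5 spikes/min, recorded on days 5, 7, 9 and 12 in rat cortical cultures dosed continuously from plating (treatment refreshed DIV 5, 9). Value is the area under the curve over recordings, fitted downward relative to DMSO.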

[14] = CCTE_Shafer_MEA_dev_burst_rate: CCTE's Neural Network Formation Assay for Burst Rate, Shafer Lab (AID 2284042);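 for AC50: potency for loss of burst rate below DMSO control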
Outline: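 Cells plated, treated day 0; recorded DIV 5, 7, 9, 12; fed and re-treated DIV 5, 9. Endpoint: bursts per recording time, active-electrode well mean, trapezoidal AUC, fitted in decreasing direction against DMSO baseline.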

[15] = CCTE_Shafer_MEA_dev_per_burst_interspike_interval: CCTE's Neural Network Formation Assay for Burst Interspike Interval, Shafer Lab (AID 2284044);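 for AC50: potency for a decrease of within-burst interspike interval below DMSO level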
Outline: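 Mean interspike interval within single-electrode bursts, averaged over bursting electrodes, from rat cortical cultures on MEA plates recorded on days 5, 7, 9 and 12. Continuous compound exposure from plating; trapezoidal AUC fitted downward relative to DMSO.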

[16] = CCTE_Shafer_MEA_dev_bursting_electrodes_number: CCTE's Neural Network Formation Assay for Number of Bursting Electrodes, Shafer Lab (AID 2284043; active = hit-call score of the fitted dose curve at least 0.9, where 1 is the maximum;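 for AC50: potency is for loss of bursting electrodes relative to DMSO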)
Outline: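 Rat cortical primary neurons, 48-well MEA, 16 electrodes/well; dosing DIV 0–12, re-dosed with full media change DIV 5, 9. Recordings DIV 5/7/9/12, AxIS adaptive spike detector; bursting electrode = ≥1 burst/2 min. AUC across days; loss of signal vs DMSO.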

[17] = CCTE_Deisenroth_AIME_96WELL_CTox_Active: Cytotoxicity Assessment (CTOX) in CCTE's 96-well Estrogen Receptor Transactivation Assay with AIME metabolic competence (metabolism positive), Deisenroth Lab (AID 2284028; active = hit-call score of the fitted dose curve at least 0.9, where 1 is the maximum)
Outline: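 Cytotoxicity in VM7Luc4E2 breast cells after 24 h exposure to medium from a 2 h metabolic pre-incubation with induced rat hepatic S9 in alginate microspheres; fluorescent live-cell protease readout, 10-point series 0.002–200 uM, n=4.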

[18] = CCTE_Deisenroth_AIME_96WELL_CTox_Inactive: Cytotoxicity Assessment (CTOX) in CCTE's 96-well Estrogen Receptor Transactivation Assay without AIME metabolic competence (metabolism negative), Deisenroth Lab (AID 2284029; active = hit-call score of the fitted dose curve at least 0.9, where 1 is the maximum)
Outline: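 Metabolism-negative mode: alginate-water lids without rat S9, 2 h pre-incubation of 10-point series (0.002 - 200 uM). Conditioned medium on VM7Luc4E2 cells 24 h; loss of fluorescent live-cell protease signal marks cytotoxicity.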

[19] = target: Estrogen receptor (Homo sapiens) (UniProt P03372); test: CCTE_Deisenroth_AIME_96WELL_LUC_Active: CCTE's 96-well Estrogen Receptor Transactivation Assay with AIME metabolic competence (ERTA luciferase; metabolism positive), Deisenroth Lab (AID 2284023; active = hit-call score of the fitted dose curve at least 0.9, where 1 is the maximum)
Outline: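 Metabolism-positive mode: induced rat hepatic S9 in alginate microspheres conditions test solutions (0.002 - 200 uM, 10 points) for 2 hours. VM7Luc4E2 ER luciferase reporter cells then exposed 24 h; positive-direction fit against 17beta-estradiol, n=4 typical.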

[20] = target: Estrogen receptor (Homo sapiens) (UniProt P03372); test: CCTE_Deisenroth_AIME_96WELL_LUC_Inactive: CCTE's 96-well Estrogen Receptor Transactivation Assay without AIME metabolic competence (ERTA luciferase; metabolism negative), Deisenroth Lab (AID 2284025; active = hit-call score of the fitted dose curve at least 0.9, where 1 is the maximum)
Outline: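 Metabolism-negative arm: chemicals (0.002–200 uM, 10 points) incubated 2 h with alginate-water microspheres, then medium moved onto VM7Luc4E2 cells for 24 h luciferase read-out. Positive direction vs 17beta-estradiol; n≥4 experiments.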

Measured: AC50

CCSC(=O)N(CC(C)C)CC(C)C
inactive: [1] | [2] | [3] | [4]

O=C(Nc1ccc([N+](=O)[O-])cc1Cl)c1cc(Cl)ccc1O
inactive: [1] | [2] | [4]
active: [5] 179 nM | [6] 301 nM | [7] 252 nM | [8] 77.4 nM | [9] 1080 nM | [10] 277 nM

O=C(O)c1ccccc1
not listed: [16] | [17] | [18] | [19] | [20]
inactive: all other assays above

Cc1nn(C)c(Oc2ccccc2)c1C=NOCc1ccc(C(=O)OC(C)(C)C)cc1
inactive: [6] | [2] | [4]
active: [5] 390 nM | [7] 1500 nM | [8] 3 nM | [9] 4360 nM | [10] 3270 nM | [11] 4.42 nM | [12] 2.93 nM | [13] 2.64 nM | [14] 5.44 nM | [16] 1.63 nM | [15] 2.74 nM

CCN(CC)C(=O)c1cccc(C)c1
active: [13] 19500 nM
inactive: [1] | [11] | [12] | [3] | [4] | [14] | [16] | [15]

CCNc1nc(N)nc(Cl)n1
inactive: [5] | [6] | [7] | [8] | [9] | [10]

CSC(=O)c1cccc2nnsc12
not listed: [13] | [16] | [17] | [18] | [19] | [20]
inactive: all other assays above

c1ccc2[nH]c(-c3cscn3)nc2c1
inactive: [2]
active: [1] 30500 nM | [3] 2700 nM | [4] 482 nM

CCCN(CCC)C(=O)SCC
inactive: [11] | [12] | [13] | [14] | [16] | [15]

CCOC(=O)COc1cc(-n2ncc(C(F)(F)F)c(C)c2=O)c(F)cc1Cl
inactive: [1] | [2] | [3] | [4]

CC(=O)[C@H]1CC[C@H]2[C@@H]3CCC4=CC(=O)CC[C@]4(C)[C@H]3CC[C@]12C
inactive: [2]

O=C(c1ccc(O)cc1O)c1ccc(O)cc1O
inactive: [5] | [6] | [7] | [8] | [9] | [10] | [2] | [4]
active: [1] 6670 nM | [3] 6690 nM

CC(C)(C)[C@@H](O)[C@@H](Cc1ccc(Cl)cc1)n1cncn1
inactive: [5] | [6] | [7] | [8] | [9] | [10]

CCCCOC(=O)[C@@H](C)Oc1ccc(Oc2ccc(C(F)(F)F)cn2)cc1
inactive: [1] | [2] | [3] | [4]

CC(C)(c1ccc(O)cc1)c1ccc(O)cc1
inactive: [5] | [6] | [7] | [8] | [10] | [11] | [12] | [13] | [14] | [16] | [15]
active: [9] 28600 nM | [17] 125000 nM | [18] 104000 nM | [12] 15000 nM | [13] 15000 nM | [16] 9.89 µM and 15 µM

CC(=O)S[C@@H]1CC2=CC(=O)CC[C@]2(C)[C@H]2CC[C@@]3(C)[C@@H](CC[C@@]34CCC(=O)O4)[C@H]12
active: [18] 127000 nM
inactive: [19] | [20] | [17]

C[C@]12C[C@H](O)[C@H]3[C@@H](CCC4=CC(=O)CC[C@@]43C)[C@@H]1CC[C@@H]2C(=O)CO
active: [20] 0.209 nM
inactive: [19] | [17] | [2] | [3] | [4]

S=C([S-])NCCNC(=S)[S-].[Mn+2]
inactive: [11] | [12] | [13] | [14] | [15]
